We go through seven compounds from PubChem BioAssay.

Records with an inconclusive call do not appear. The source made the active and inactive calls.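 Rule for the calls, unless noted: active = inhibition above the screen-wide mean plus 3 SD, about 51%; inactive = the rest.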

A short description of assay [1]: rapamycin-like changes in RPL19A-GFP expression – cell-based, S. cerevisiae, multiplex flow cytometry, primary screen (AID 1862; in the data active = percent of DMSO control GFP below about 86%;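 note: lower values mimic rapamycin by blocking the RPL19A rise seen in DMSO cells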). Conditions: S. cerevisiae RPL19A-GFP strain, flow cytometry fluorescence, 3 h; at 10 µM; stronger effect = lower value.
Assay [2] can be described thus: TOR pathway GLN3 branch reporter MEP2-GFP changes – S. cerevisiae, multiplex flow cytometry, primary screen (AID 1867;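 active = GFP response, as percent of the DMSO control, above the screen-wide mean plus 3 SD, about 139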;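 note: median GFP channel fluorescence of barcode-gated MEP2-GFP cells measured by flow cytometry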). Conditions: S. cerevisiae MEP2-GFP strain, 3 h, at 10 µM, stronger effect = higher value, 100% means same as DMSO wells. A general note: Flow cytometry measures light scatter and fluorescence of single cells or particles in a stream.
Assay [3] in a line: TOR pathway RTG branch CIT2 reporter changes – S. cerevisiae, GFP fusion, multiplex flow cytometry, primary screen (AID 1870;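 active = percent response above a set limit, the screen-wide mean plus 3 SD, cut at about 130% in these data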;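 note: barcoded CIT2-GFP strain pooled with four other GFP strains with rapamycin as positive control; median GFP fluorescence per well over plate mean of DMSO wells so 100% = DMSO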). Conditions: S. cerevisiae CIT2-GFP expression, 3 h, at 10 µM, stronger effect = higher value.
A short description of assay [4]: TOR pathway LAP4-GFP level changes – S. cerevisiae, multiplex flow cytometry, primary screen (AID 1873;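 active = GFP signal, as percent of the solvent control, above the screen mean plus 3 SD, about 149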). Conditions: S. cerevisiae LAP4-GFP expression, 3 h, at 10 µM, stronger effect = higher value.
Assay [5] can be described thus: yeast AGP1-GFP level changes, GLN3 branch – cell-based, multiplex flow cytometry, S. cerevisiae, primary screen (AID 1887;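 active = GFP signal above the screen-wide mean plus 3 SD, that is over about 124.5% of the solvent control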;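 note: AGP1-GFP fusion strain of S. cerevisiae within a five-strain barcoded multiplex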). Conditions: 3 h, at 10 µM, stronger effect = higher value.
Assay [6] can be described thus: reduced mouse 2C T cell binding to pMHC/ICAM-1 vesicles – MLPCN validation set, flow cytometry, LFA-1/ICAM-1 modulator project, pilot screen (AID 2523;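 active = response below a set limit, under 55% cells CD8-positive and vesicle-bound, and CD8 cells' 90th-percentile brightness under 279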;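 for vesicle binding response: mean PE anti-B7-1 fluorescence of CD8+ cells relative to row control; 100% = QL9-loaded vesicles with DMSO vehicle in the same plate row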). Conditions: 2C mouse CD8+ T cells, at 7 µM, stronger effect = lower value; double positive events: measured here: CD8+/vesicle+ event percentage.
The target in assay [7] is Integrin beta-1 (Homo sapiens) + Integrin alpha-4 (Homo sapiens) (UniProt P13612+P05556). As to the kind of experiment: alpha4beta1 integrin LIBS antibody binding reduction – U937 cells, HUTS-21 mAb, flow cytometry, validation set, VLA-4 allosteric modulator project, pilot screen (AID 2674;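 active = inhibition above 50%, about 3 SD of the validation set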;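 note: antibody binding induced by the VLA-4 ligand LDV present at three times its Kd; 0% = LDV ligand with antibody and no compound and 100% = antibody without LDV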). Conditions: HUTS-21 LIBS mAb binding, at 6.7 µM, stronger effect = higher value, binding induced by LDV ligand.
Integrin beta-1 (Homo sapiens) + Integrin alpha-4 (Homo sapiens), sequence (P05556 whole entry, looked up): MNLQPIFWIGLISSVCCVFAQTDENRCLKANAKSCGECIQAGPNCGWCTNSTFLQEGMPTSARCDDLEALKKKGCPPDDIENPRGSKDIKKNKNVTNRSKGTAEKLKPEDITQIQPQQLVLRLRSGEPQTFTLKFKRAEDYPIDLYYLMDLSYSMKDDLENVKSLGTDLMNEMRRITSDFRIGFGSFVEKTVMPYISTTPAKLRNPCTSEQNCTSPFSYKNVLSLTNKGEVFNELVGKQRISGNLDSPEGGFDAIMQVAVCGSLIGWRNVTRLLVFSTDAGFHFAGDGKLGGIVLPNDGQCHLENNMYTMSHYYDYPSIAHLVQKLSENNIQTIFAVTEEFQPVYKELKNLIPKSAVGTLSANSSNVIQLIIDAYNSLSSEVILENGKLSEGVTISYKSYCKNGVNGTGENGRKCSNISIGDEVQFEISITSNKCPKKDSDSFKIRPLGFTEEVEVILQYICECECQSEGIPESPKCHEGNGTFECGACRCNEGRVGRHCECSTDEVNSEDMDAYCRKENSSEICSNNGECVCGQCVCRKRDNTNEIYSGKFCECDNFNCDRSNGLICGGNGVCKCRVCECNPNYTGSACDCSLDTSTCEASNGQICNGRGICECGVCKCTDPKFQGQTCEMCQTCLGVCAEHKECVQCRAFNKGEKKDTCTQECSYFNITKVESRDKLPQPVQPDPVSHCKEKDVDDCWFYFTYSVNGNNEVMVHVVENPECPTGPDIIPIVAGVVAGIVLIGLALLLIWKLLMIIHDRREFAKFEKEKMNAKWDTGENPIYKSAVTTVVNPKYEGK
Integrin beta-1 (Homo sapiens) + Integrin alpha-4 (Homo sapiens), sequence (P13612 whole entry, looked up): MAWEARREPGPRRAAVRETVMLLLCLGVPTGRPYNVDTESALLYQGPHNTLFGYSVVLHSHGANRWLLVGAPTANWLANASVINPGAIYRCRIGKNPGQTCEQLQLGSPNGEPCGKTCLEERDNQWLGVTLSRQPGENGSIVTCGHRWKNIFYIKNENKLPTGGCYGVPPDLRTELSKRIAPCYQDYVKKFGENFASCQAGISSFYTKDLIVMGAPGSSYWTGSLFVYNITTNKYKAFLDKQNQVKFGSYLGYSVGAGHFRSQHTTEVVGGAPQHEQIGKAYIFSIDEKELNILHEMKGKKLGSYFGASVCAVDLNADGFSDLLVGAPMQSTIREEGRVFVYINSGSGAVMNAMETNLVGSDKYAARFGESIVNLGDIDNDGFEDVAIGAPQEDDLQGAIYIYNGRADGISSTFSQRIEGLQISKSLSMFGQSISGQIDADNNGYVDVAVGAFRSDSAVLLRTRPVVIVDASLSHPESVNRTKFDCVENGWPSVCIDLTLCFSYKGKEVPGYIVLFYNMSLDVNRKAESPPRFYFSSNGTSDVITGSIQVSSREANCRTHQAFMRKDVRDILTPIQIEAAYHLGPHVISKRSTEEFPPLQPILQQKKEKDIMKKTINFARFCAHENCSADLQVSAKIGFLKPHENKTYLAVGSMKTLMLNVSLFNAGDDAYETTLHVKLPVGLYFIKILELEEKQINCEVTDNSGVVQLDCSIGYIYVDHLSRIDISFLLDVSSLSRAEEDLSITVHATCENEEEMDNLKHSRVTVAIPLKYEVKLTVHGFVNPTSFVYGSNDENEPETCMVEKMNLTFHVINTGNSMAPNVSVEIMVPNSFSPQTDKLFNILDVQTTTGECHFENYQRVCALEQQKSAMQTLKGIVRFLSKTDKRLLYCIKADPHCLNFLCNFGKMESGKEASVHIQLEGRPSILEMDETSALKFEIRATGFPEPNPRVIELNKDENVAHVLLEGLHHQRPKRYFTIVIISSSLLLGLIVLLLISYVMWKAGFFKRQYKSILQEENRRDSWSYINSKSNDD

Assay [8] in a line: calorie-restriction mimetic ROS inhibitors, yeast – validation compound set, pilot screen (AID 2706;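 active = superoxide response below 65% of plate, a cut near 3 SD across the whole screen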;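 note: yeast exposed to compound for one week at 30 degrees C before staining; 100% = mean of all compound wells on the same plate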). Conditions: S. cerevisiae aging, superoxide DHE fluorescence; at 10 µM; stronger effect = lower value.
Assay [9] concerns the target Beta-adrenergic receptor kinase 1 (Homo sapiens) (UniProt P25098). The experiment in a line: GRK2 binders displacing RNA aptamer, biochemical, validation, human GRK2, bead flow cytometry (AID 488806;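 active = aptamer binding inhibition above 30%, about 3 SD of noise from non-fluorescent compounds; inactive = inhibition at or below 30%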). Conditions: bead-bound GRK2, FAM-aptamer displacement, at 10 µM, stronger effect = higher value.
Assay [10] concerns the target Beta-2 adrenergic receptor (Homo sapiens) (UniProt P07550). As to the kind of experiment: agonist-induced loss of surface beta2AR – cell-based, FAP fluorogen, flow cytometry, validation set, pilot screen (AID 504459;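 active = percent response above 42, roughly 3 SD of non-fluorescent test compounds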;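 note: agonist-driven loss of surface beta2AR via internalization measured by FAP dye flow cytometry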). Conditions: Am2.2-beta2AR cells, at 10 µM, stronger effect = higher value.
Assay [11] concerns the target AP-2 complex subunit beta (Homo sapiens) (UniProt P63010). As to the kind of experiment: beta-arrestin/AP2 interaction blockers – biochemical, validation set, GST-AP2 beads, flow cytometry, pilot screen (AID 504541;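 active = inhibition above 54%, about 3 SD of non-fluorescent compounds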;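 note: AP2 carries R879A mutation and is captured from E. coli lysate; bead-bound FITC arrestin peptide fluorescence measuring arrestin peptide binding to AP2; 0% = DMSO wells and 100% = excess unlabeled arrestin peptide control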). Conditions: FITC arrestin peptide, at 10 µM, stronger effect = higher value, AP2 beta2 appendage fragment, R879A mutant.
The nature of assay [12]: cytosolic pH regulators acting via V-ATPase – S. cerevisiae, pHLuorin, HTS validation (AID 504600; in the data active = response above about 15%;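 note: plate controls were DMSO for no effect and reference compound for full effect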). Conditions: V-ATPase proton transport, at 10 µM, stronger effect = higher value.
Assay [13] has as its system anti-desmoglein-3 scFv antibody binding to human DSG3. As to the kind of experiment: blockers of pathogenic pemphigus antibody–desmoglein-3 binding – biochemical, validation compound set, bead-based, flow cytometry, pilot screen (AID 588368;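 active = binding below the plate cutoff, the plate median minus 3 SD, with a reading above zero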;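 note: signal is the median channel fluorescence of bead-bound GFP antibody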). Conditions: Protein G beads, DSG3-Fc, scFv-GFP binding, at 10 µM, stronger effect = lower value.
Assay [14] is described as follows: Nile Red efflux blockade in pump-expressing yeast – validation compound set, multiplex, phenotypic, pilot screen (AID 588506;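 active = efflux inhibition above 0.42, the validation set average plus 4 SD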;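 note: Nile Red retained in cells so higher fluorescence means more efflux inhibition; 0 = negative control wells and 1 = enniatin B 25 µM full block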). Conditions: S. cerevisiae pump-expressing triplex, Nile Red efflux flow cytometry; at 10 µM; stronger effect = higher value; the pumps come from Candida albicans.
The target in assay [15] is ATP-binding cassette sub-family B member 6 (Homo sapiens) (UniProt Q9NP58). As to the kind of experiment: blockers of ABCB6-driven porphyrin uptake – K562-ABCB6 cells, flow cytometry, validation set, pilot screen (AID 588550).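 Note: 0% = DMSO wells and 100% = benzethonium chloride 70 µM positive control.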 Conditions: K562-ABCB6 porphyrin accumulation, 1 h, at 10 µM, stronger effect = higher value.
ATP-binding cassette sub-family B member 6 (Homo sapiens), sequence (Q9NP58 whole entry, looked up): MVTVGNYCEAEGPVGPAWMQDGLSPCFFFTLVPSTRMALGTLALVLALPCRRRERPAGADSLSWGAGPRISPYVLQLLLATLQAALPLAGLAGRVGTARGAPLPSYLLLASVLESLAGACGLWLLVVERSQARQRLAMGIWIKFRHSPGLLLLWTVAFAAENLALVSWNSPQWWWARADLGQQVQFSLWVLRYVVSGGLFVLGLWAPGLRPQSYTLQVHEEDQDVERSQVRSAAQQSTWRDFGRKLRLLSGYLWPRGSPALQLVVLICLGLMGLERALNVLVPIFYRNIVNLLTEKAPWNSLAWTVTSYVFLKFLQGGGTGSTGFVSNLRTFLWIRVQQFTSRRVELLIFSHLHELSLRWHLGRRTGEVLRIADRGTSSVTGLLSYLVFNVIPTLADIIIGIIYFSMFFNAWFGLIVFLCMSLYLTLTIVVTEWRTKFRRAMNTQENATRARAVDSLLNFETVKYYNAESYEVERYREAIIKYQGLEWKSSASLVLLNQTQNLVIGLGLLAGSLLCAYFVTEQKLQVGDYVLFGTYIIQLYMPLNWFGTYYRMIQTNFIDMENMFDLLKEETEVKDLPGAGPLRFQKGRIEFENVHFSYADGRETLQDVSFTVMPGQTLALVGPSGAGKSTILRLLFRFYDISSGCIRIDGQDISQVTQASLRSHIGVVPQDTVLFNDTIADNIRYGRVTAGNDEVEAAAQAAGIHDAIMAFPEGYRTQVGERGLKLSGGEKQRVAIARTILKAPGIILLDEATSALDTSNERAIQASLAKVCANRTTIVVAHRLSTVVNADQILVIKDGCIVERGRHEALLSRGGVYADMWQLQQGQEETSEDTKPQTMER
Assay [16] in a line: AML differentiation inducers, ER-HoxA9 marrow cells – cell-based, GFP/MAC1 double positive, flow cytometry, validation set, primary screen (AID 588685;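 active = differentiation response of at least 50%, scaled between solvent and reference control, from cells with both markers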;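 note: compound exposure lasts four days before antibody staining and flow analysis; 0% = DMSO wells and 100% = 5 µM fulvestrant positive control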). Conditions: stronger effect = higher value, normalized: vehicle 0, fulvestrant 100.

AP-2 complex subunit beta (Homo sapiens), sequence (P63010 whole entry, looked up, the tested form may be a part, one chain of several): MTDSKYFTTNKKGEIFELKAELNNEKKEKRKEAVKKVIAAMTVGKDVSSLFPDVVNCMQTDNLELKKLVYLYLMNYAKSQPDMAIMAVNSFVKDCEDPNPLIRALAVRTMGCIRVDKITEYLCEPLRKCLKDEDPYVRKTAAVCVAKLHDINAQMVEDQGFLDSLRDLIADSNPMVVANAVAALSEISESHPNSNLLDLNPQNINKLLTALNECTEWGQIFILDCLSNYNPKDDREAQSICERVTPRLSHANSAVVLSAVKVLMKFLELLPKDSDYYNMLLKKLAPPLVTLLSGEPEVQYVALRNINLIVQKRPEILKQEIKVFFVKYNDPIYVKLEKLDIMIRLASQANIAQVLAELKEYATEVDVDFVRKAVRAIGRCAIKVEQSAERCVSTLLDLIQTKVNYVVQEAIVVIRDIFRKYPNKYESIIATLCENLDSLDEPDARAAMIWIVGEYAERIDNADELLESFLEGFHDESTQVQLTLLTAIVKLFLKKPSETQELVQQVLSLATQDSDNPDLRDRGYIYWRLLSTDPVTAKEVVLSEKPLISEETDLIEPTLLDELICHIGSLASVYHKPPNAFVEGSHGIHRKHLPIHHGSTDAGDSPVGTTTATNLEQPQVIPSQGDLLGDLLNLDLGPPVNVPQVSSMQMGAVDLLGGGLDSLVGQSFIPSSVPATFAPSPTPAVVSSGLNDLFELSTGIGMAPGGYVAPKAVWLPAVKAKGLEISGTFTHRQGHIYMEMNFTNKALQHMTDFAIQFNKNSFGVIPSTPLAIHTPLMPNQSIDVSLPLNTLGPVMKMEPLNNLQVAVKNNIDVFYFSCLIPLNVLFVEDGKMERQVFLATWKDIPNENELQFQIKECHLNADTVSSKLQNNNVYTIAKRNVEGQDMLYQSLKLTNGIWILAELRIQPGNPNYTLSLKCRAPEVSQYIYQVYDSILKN
Beta-adrenergic receptor kinase 1 (Homo sapiens), sequence (P25098 whole entry, looked up): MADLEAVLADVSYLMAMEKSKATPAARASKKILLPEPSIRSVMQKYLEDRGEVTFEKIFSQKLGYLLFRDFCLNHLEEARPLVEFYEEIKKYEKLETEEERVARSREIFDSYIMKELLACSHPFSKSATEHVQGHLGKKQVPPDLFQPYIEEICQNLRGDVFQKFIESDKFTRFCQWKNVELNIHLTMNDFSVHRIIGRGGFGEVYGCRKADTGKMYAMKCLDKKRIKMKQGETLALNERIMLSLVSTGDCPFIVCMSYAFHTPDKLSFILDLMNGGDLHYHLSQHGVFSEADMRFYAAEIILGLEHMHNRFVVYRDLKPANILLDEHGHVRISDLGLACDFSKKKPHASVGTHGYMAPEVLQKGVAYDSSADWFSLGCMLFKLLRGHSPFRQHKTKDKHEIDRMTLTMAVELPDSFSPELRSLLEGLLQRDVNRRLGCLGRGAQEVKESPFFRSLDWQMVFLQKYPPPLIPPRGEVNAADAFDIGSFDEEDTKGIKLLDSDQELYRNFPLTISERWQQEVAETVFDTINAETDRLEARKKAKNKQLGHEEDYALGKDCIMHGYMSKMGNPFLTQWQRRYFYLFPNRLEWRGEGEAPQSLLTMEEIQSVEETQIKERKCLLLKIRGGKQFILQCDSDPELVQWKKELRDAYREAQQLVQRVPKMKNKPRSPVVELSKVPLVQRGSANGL
Beta-2 adrenergic receptor (Homo sapiens), sequence (P07550 whole entry, looked up): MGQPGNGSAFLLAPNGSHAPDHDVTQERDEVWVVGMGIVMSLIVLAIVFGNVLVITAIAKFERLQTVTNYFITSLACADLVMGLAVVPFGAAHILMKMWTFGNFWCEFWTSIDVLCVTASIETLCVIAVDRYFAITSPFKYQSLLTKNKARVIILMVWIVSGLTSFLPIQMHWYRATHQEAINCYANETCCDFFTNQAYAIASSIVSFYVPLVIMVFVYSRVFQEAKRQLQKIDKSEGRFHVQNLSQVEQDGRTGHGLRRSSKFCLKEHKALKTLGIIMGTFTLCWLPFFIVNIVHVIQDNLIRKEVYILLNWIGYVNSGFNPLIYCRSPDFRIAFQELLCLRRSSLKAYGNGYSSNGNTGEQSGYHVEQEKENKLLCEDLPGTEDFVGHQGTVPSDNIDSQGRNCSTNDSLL

For orientation: inhibition means the drop in the measured response relative to a control, in per cent. `CCOC(=O)c1cc2c(nc1N)CC(C)(CC)OC2` (centres undefined): the percent of DMSO control GFP in [1] was 101% (inactive). Besides, the GFP response vs DMSO in assay [2] is 109% (inactive); in assay [4], 127% (inactive). Besides, the percent response of DMSO control in assay [3] is 91% (inactive). In addition, in assay [5], the GFP response, % of DMSO is 100% (inactive). Moreover, in assay [6], the double positive events was 61.3%. Further, in assay [6], the vesicle binding response is 170% (inactive). The inhibition was 9.13% (inactive) in assay [7], 38.2% (inactive) in assay [11] and 3% (inactive) in assay [15]. For the same compound, the superoxide response (% of plate) in [8] is 97.3% (inactive). In assay [9], the aptamer binding inhibition was -1% (inactive). In addition, the response in [10] is -13.4% (inactive); in assay [12], -3.65% (inactive). The binding (% of control) in assay [13] was 105% (inactive). Moreover, the efflux inhibition (fraction of control) in [14] was -0.24 (inactive). Further, the differentiation response in assay [16] is 60% (active).

As to `C[C@]12CCC3C(CC=C4C[C@@H](O)CC[C@@]43C)C1CCC2[C@]1(C)CCC(=O)O1` (some centres undefined), the percent of DMSO control GFP in assay [1] is 102% (inactive). Moreover, the GFP response vs DMSO in [2] was 97.4% (inactive); in assay [4] it was 84.6% (inactive). Besides, in assay [3], the percent response of DMSO control is 109% (inactive). In addition, in assay [5], the GFP response, % of DMSO was 95.7% (inactive). Further, the double positive events in assay [6] stood at 57%. For the same compound, the vesicle binding response in assay [6] was 164% (inactive). The values for the inhibition in assay [7], in assay [11] and in [15] were 0.94% (inactive), -4.51% (inactive) and 9% (inactive), respectively. For the same compound, in [8], the superoxide response (% of plate) was 100% (inactive). In addition, in [9], the aptamer binding inhibition is 4% (inactive). The response in assay [10] is 1.67% (inactive); in assay [12], -0.48% (inactive). The binding (% of control) in assay [13] is 103% (inactive). Also, the efflux inhibition (fraction of control) in assay [14] is 0.48 (active). Moreover, the differentiation response in assay [16] was -15.2% (inactive).

With `CN(C)CCOC(=O)C(c1ccccc1)C1(O)CCCC1` (centres undefined), the percent of DMSO control GFP in assay [1] was 92% (inactive). For the same compound, the GFP response vs DMSO in [2] is 137% (inactive); in assay [4] it was 75.9% (inactive). For the same compound, the percent response of DMSO control in [3] was 97.9% (inactive). Moreover, the GFP response, % of DMSO in [5] is 84.3% (inactive). For the same compound, in assay [6], the double positive events is 65.7%. Also, the vesicle binding response in [6] was 249% (inactive). Moreover, the inhibition in assay [7] is 13.2% (inactive); in [11], 1.31% (inactive); in assay [15], 14% (inactive). Moreover, the superoxide response (% of plate) in [8] is 96.1% (inactive). Moreover, the aptamer binding inhibition in assay [9] is 3% (inactive). The response was 2.3% (inactive) in assay [10] and 0.51% (inactive) in assay [12]. Besides, in assay [13], the binding (% of control) was 103% (inactive). In assay [14], the efflux inhibition (fraction of control) is 0.05 (inactive). Moreover, in [16], the differentiation response was -6.55% (inactive).

Consider `COc1ccc(C2NC(C(=O)O)Cc3c2[nH]c2ccccc32)cc1CN1CCN(c2ccc(F)cc2)CC1` (centres undefined), for which the percent of DMSO control GFP in assay [1] was 104% (inactive). For the same compound, the results for the GFP response vs DMSO in [2] and in [4] were 98.3% (inactive) and 102% (inactive), respectively. For the same compound, the percent response of DMSO control in assay [3] was 113% (inactive). Besides, the GFP response, % of DMSO in assay [5] was 104% (inactive). Further, the double positive events in assay [6] was 63.4%. The vesicle binding response in assay [6] was 242% (inactive). The inhibition in assay [7] is -0.45% (inactive); in [11], -4.95% (inactive); in assay [15] it was 1% (inactive). In addition, in assay [8], the superoxide response (% of plate) is 94.5% (inactive). In addition, the aptamer binding inhibition in assay [9] was -6% (inactive). Further, the response in assay [10] was 6.62% (inactive); in assay [12], 2.85% (inactive). In addition, the binding (% of control) in assay [13] was 102% (inactive). Further, in assay [14], the efflux inhibition (fraction of control) was -0.07 (inactive). Also, the differentiation response in assay [16] is 1.22% (inactive).

Take `O=C(Cc1ccccc1[N+](=O)[O-])NCCCN1CCOCC1`: the percent of DMSO control GFP in assay [1] is 101% (inactive). The GFP response vs DMSO in [2] was 101% (inactive); in assay [4], 107% (inactive). The percent response of DMSO control in assay [3] is 96.4% (inactive). In addition, the GFP response, % of DMSO in assay [5] was 107% (inactive). For the same compound, the double positive events in assay [6] was 63.1%. Moreover, the vesicle binding response in assay [6] was 426% (inactive). Also, the inhibition in [7] was -4.52% (inactive); in assay [11], -4.04% (inactive); in [15], 2% (inactive). The superoxide response (% of plate) in [8] was 113% (inactive). Moreover, the aptamer binding inhibition in assay [9] is 1% (inactive). The response in [10] is -20% (inactive); in assay [12] it was 0.45% (inactive). Further, the binding (% of control) in assay [13] was 99.9% (inactive). Also, the efflux inhibition (fraction of control) in [14] is 0 (inactive). In addition, the differentiation response in assay [16] is -5.97% (inactive).

`Cc1ccc(C2CC(c3cccs3)=NN2C(=O)c2ccco2)o1` (centres undefined): in assay [1], the percent of DMSO control GFP is 92.6% (inactive). The GFP response vs DMSO is 87.6% (inactive) in [2] and 82.8% (inactive) in [4]. For the same compound, in assay [3], the percent response of DMSO control was 89.3% (inactive). Moreover, in assay [5], the GFP response, % of DMSO is 87% (inactive). Moreover, the double positive events in assay [6] amounted to 62.2%. The vesicle binding response in [6] was 135% (inactive). Moreover, the inhibition in assay [7] was 2.93% (inactive); in assay [11], -17.3% (inactive); in assay [15] it was -1% (inactive). For the same compound, the superoxide response (% of plate) in assay [8] was 106% (inactive). The aptamer binding inhibition in assay [9] is -1% (inactive). For the same compound, the response was -25.7% (inactive) in [10] and -7.57% (inactive) in [12]. Moreover, the binding (% of control) in [13] was 107% (inactive). Further, in assay [14], the efflux inhibition (fraction of control) is 0.275 (inactive). The differentiation response in assay [16] was 1.28% (inactive).

For `Clc1ccc2c(c1)CCc1cccnc1C2=C1CCNCC1`, the percent of DMSO control GFP in assay [1] is 101% (inactive). Further, the GFP response vs DMSO in assay [2] is 109% (inactive); in [4] it was 93.3% (inactive). In [3], the percent response of DMSO control was 104% (inactive). For the same compound, the GFP response, % of DMSO in assay [5] is 97% (inactive). In assay [6], this compound came in with a double positive events of 63.9%. Further, the vesicle binding response in assay [6] was 1240% (inactive). For the same compound, the inhibition in [7] is 3.7% (inactive); in [11], 13.9% (inactive); in assay [15] it was -15% (inactive). For the same compound, the superoxide response (% of plate) in assay [8] was 98.7% (inactive). Also, in [9], the aptamer binding inhibition is 3% (inactive). In addition, the results for the response in assay [10] and in assay [12] were 16.1% (inactive) and 1.57% (inactive), respectively. Also, the binding (% of control) in assay [13] is 103% (inactive). Besides, in assay [14], the efflux inhibition (fraction of control) is -0.17 (inactive). The differentiation response in [16] is -4.64% (inactive).
